Compound activity as filed in PubChem.
Most compounds without a hit are left out; they make up all but 0.51% or so of the library.
E coli growth-1: bacterial growth inhibition, counter-screen for AddAB inhibitors. E. coli V3065 growth, OD600 absorbance, 18 h. inhibition, % at 11.9 µM. actives 0.27% (n = 330,000). AID 449728;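 active means inhibition above the campaign's mean inhibition across all tested compounds plus 3 SD, cut at about 9.9% in these data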;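 further: uninfected addAB+ strain grown without phage in ampicillin broth; 0% = DMSO wells and 100% = ciprofloxacin 0.95 µg/ml wells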
Tat export inh: E. coli Tat transport inhibition; AID 488895; inhibition, % at 10 µM; E. coli MC4100 TorA-mCherry Tat export, fluorescence; actives 0.036% (n = 340,000);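 active means mean replicate inhibition at least 50% and at least half of replicates individually reaching 50%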;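 further: exported cargo escapes ClpAP degradation while cytoplasmic cargo is degraded and loses fluorescence; 0% = median of neutral control wells and 100% = median of NaSCN control wells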
E coli growth-2: inhibitors of Escherichia coli growth; OD600, 23 h; active compounds read low; AID 1053175; actives 0.21% (n = 330,000); OD600 absorbance (test concentration not listed);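 active means OD600 absorbance below the run mean of sample wells minus 3.6 SD, in any replicate, cut at about 0.56 in these data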
phage Ecoli inh: E. coli growth loss with phage present | inhibition, % at 11.9 µM | actives 0.26% (n = 360,000) | growth absorbance; in the data active means inhibition above about 11%
AddAB inh: less growth of phage-infected E. coli with AddAB; E. coli expressing H. pylori AddAB, absorbance growth; inhibition, % at 11.9 µM; actives 0.29% (n = 330,000); in the data active means inhibition above about 12%;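 further: 0% = vehicle wells of infected cells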
* hit, by the source's call; . = not tested or not shown; ! = a repeat was not active.

SMILES	E coli growth-1	Tat export inh	E coli growth-2	phage Ecoli inh	AddAB inh
Cc1cc(C)c2ccc(=O)n(CC(=O)NN=Cc3ccccc3Cl)c2n1	.	.	0.69	.	.
Cn1cccc1CC(=O)NN=C/C=C/c1ccccc1	.	.	0.72	.	.
O=C(NN=C/C(Br)=C/c1ccccc1)c1ccncc1	.	.	0.46*	.	.
CO[C@@]12[C@@H]3N[C@@H]3CN1C1=C(C(=O)C(N)=C(C)C1=O)[C@@H]2COC(N)=O	.	67*	.	9	.
Cc1nn(CC(=O)NC2C(=O)N3C(C(=O)O)=C(CSc4nnnn4C)CSC23)cc1Br (stereo not given)	1	-11	0.46*	5	0
Oc1c(Cl)cc(CN2CCOCC2)c2cccnc12	8	5	0.52*	4	8
CCc1nnc(NN=Cc2ccc(N3CCC(C)CC3)c([N+](=O)[O-])c2)n1N	.	.	0.71	.	.
COc1ccc(-c2nn(-c3ccccc3)cc2C=NNc2ccc(Cl)c(C(=O)O)c2)cc1OC	.	.	0.67	.	.
CC(=O)NC(c1cc(F)c2cccnc2c1O)C1CC1 (stereo not given)	-2	16	0.68	0	-4
CCn1cc(C(=O)O)c(=O)c2cc(F)c(N/N=C/c3ccccc3)cc21	-1	0	.	1	2
O=[N+]([O-])c1ccc(Sc2cccc[n+]2[O-])c2nonc12	.	139*	0.086*	60*	.
O=C(CCc1ccccc1)NCC(=O)NN=Cc1ccc2c(c1)OCO2	.	.	0.66	.	.
CCC(=O)NC(=S)NNC(=O)c1ccc(OC)cc1	1	12	0.46*	-6	-1
COc1cc(C=NN=C(N)N)ccc1OCc1ccc(Cl)cc1	.	.	0.51*	.	.
O=S(=O)(N=C(c1ccccc1)N1CCCCCC1)c1ccccc1	.	.	0.7	.	.
Cc1nn(C(C)C(=O)NC2C(=O)N3C(C(=O)O)=C(CSc4nnnn4C)CSC23)cc1Cl (stereo not given)	0	-16	0.43*	6	-1
Cc1cc(C)n(CC(=O)NN=Cc2c[nH]c3ccccc23)n1	.	.	0.66	.	.
NS(=O)(=O)c1ccc(N=Nc2c(O)ccc3ccccc23)cc1	1	-1	0.69	2	2
CCN(Cc1ccccc1)c1ccc(C=NN=C(N)N)cc1	.	.	0.5*	.	.
NC(=O)SCC(=O)Nc1ccc(Cl)cc1	6	-2	0.53*	0	3
O=c1c(Br)ccc(Br)cc1Br	.	6	0.52*	7	.
O=C(Nc1ccc([N+](=O)[O-])cc1)Nc1ccc(Cl)cc1F	9.8*	-3	0.65	11	7
FC(F)(F)c1ccc(CN2CC3C(c4ccccc4)C4(c5ccccc5)CC3(C4)C2c2ccccc2)cc1 (stereo not given)	.	.	0.71	.	.
COC(=O)c1cc(NC(=O)Nc2cccc(Cl)c2)ccc1Cl	7	-16	0.52	12*	7
O=C(/C=C/c1ccccc1)NC(=S)NNC(=O)c1cnccn1	11*	2	.	9	11
SMILES	E coli growth-1	Tat export inh	E coli growth-2	phage Ecoli inh	AddAB inh
Cn1cc(C(=O)NN=Cc2cc(Br)cs2)c2ccccc21	.	.	0.7	.	.
COc1ccccc1OCC(=O)NN=CC=Cc1ccc([N+](=O)[O-])o1	.	.	0.36*	.	.
CN1CCN(C2=Cc3cc(Cl)ccc3Sc3cc(F)ccc32)CC1	-2	-2	0.36*	3	1
Cc1ccc2nc(C(C#N)=NO)[nH]c2c1	.	.	0.68	.	.
COc1ccc(OC)c(NC(=O)Nc2cccc3ccccc23)c1	16*	-4	0.7	2	10
C#CCOCCOCCOCCNc1nc(N2CCN(C(=O)CCCCCCCCCCNC(=O)C(CCCCN)n3cc(CCCC(=O)O)nn3)CC2)nc(N2CCN(C(=O)CCCCCCCCCCNC(=O)C(CCCCN)n3cc(CCCC(=O)O)nn3)CC2)n1 (stereo not given)	.	.	0.64	.	.
COc1ccc(C(=O)NNC(=S)NC(=O)c2ccco2)cc1	-1	3	0.44*	-2	2
Cc1ccc(-c2csc(N=C(N)N)n2)c(C)c1	-3	.	0.44*	2	-1
O=C(Nc1cccnc1)c1ccc(NS(=O)(=O)c2cccc([N+](=O)[O-])c2)cc1	0	-2	0.31*	1	-3
O=C(CSc1nnc(-c2cccnc2)o1)Nc1ccc(F)cc1	.	.	.	4	.
Cc1ccsc1C=NNC(=O)CNC(=O)c1ccc(S(=O)(=O)N2CCOCC2)cc1	.	.	0.65	.	.
CCN(CC)c1ccc(N=Cc2ccc([N+](=O)[O-])o2)cc1	5	-1	0.15*	5	12
Cc1ccc(S(=O)(=O)Nc2cccc3c2OC(CN(C)C(=O)Nc2ccc4c(c2)OCO4)C(C)CN(C(C)CO)C3=O)cc1 (stereo not given)	.	.	0.67	.	.
Oc1c(CN2CCc3ccccc3C2)cc(Cl)c2cccnc12	0	0	0.43*	.	11
CN(Cc1c(C(=O)NN=Cc2ccc(F)cc2)nnn1-c1nonc1N)C1CCCCC1	.	.	0.71	.	.
O=C(NN=Cc1ccc2nccnc2c1)c1ccncc1	.	.	0.63	.	.
CCOC(=O)N1CCC(N2C(=O)c3ccccc3C2Nc2cc(C(=O)OC)cc(C(=O)OC)c2)CC1 (stereo not given)	1	4	0.77	100*	3
CC(C(=O)NC1C(=O)N2C(C(=O)O)=C(CSc3nnnn3C)CSC12)n1cc(Cl)cn1 (stereo not given)	1	-3	0.5*	5	-1
CCCCN(C)CCn1c(=S)[nH]c2ncccc2c1=O	3	51*	0.68	4	0
Oc1c(C(c2cccs2)N2CCN(c3ccccc3)CC2)ccc2cccnc12 (stereo not given)	9	.	.	.	12
Oc1ccc(-c2nc(-c3ccc(F)cc3)c(-c3ccncc3)[nH]2)cc1	1	-13	0.32*	3	0
COc1ccc(NC(=O)C2CC=CC3CCN(C4CCCCC4)C(=O)C32)cc1 (stereo not given)	.	.	0.7	.	.
CC1=NNC(=O)C1CC(=O)NN=Cc1cccs1 (stereo not given)	.	.	0.69	.	.
O=C(NC(c1ccc(Cl)cc1)c1cc(Cl)c2cccnc2c1O)c1cccnc1 (stereo not given)	-1	-8	.	4	5
Cc1c(Cl)c(C(F)F)nn1CC(=O)NC1C(=O)N2C(C(=O)O)=C(CSc3nnnn3C)CSC12 (stereo not given)	.	-3	0.65	6	.
Cc1cccc(N2C(=O)CSC2=NNC(=O)c2ccc(Br)cc2)c1C	.	.	0.6	.	.
CCN1CCN(C(=O)NC(C(=O)NC2C(=O)N3C(C(=O)O)=C(CSc4nnnn4C)CSC23)c2ccc(O)cc2)C(=O)C1=O (stereo not given)	.	.	0.061*	.	.
COc1ccc(C(C)=NNC(=O)c2ccccc2OCc2ccccc2)c(OC)c1	.	.	0.67	.	.
O=C1CN(S(=O)(=O)c2cc(Br)ccc2Br)CCN1	0	-3	0.69	2	2
Cc1ccccc1OCC(=O)NN=Cc1cc2ccccc2nc1Cl	.	.	0.72	.	.
